Assay: inhibition of PAO1 biofilm formation – strain PAO1, LB-PBS medium, absorbance 600 nm, primary screen (AID 1176); note: test concentration not given here
Details: P. aeruginosa PAO1 growth/biofilm, A600, 12 h; higher = more signal; call rule not given here

z-score, inactive:
COC(=O)[C@@]1(Cc2ccc(F)cc2)[C@H]2c3cc(C(=O)N4CCCC4)n(Cc4ccc(S(C)(=O)=O)cc4)c3C[C@H]2CN1C(=O)c1ccccc1 1.09
CO[C@H]1O[C@H](CO)[C@@H](OC(=O)Nc2ccc(C(F)(F)F)cc2)[C@H](OC(=O)Nc2ccc3c(c2)OCO3)[C@@H]1OC(=O)Nc1ccc2c(c1)OCO2 1.54
O=C1O[C@@H](c2ccccc2)[C@@H](c2ccccc2)N2[C@@H](c3ccccc3OCCO)[C@]3(C(=O)Nc4ccccc43)[C@@H](C(=O)Nc3nc4ccccc4s3)[C@H]12 1.36
Cc1ccc(S[C@]2(C(=O)NCCCN(C)C)CC(=O)N(Cc3cc(C(F)(F)F)cc(C(F)(F)F)c3)[C@@H]2c2ccc(CO)cc2I)cc1 0.323
O=C1c2ccccc2[C@](Cc2ccccc2I)(C(=O)NCC(F)(F)F)[C@H](c2ccc(CO)cc2)N1Cc1ccccc1Cl 0.723
O=C(NCCN1CCOCC1)[C@@H]1c2ccccc2C(=O)N(C2CCCCC2)[C@H]1c1ccc(CO)cc1 -0.177
CC#CC(=O)Oc1ccccc1C=CC(=O)OCC 1.21
COC(=O)[C@@]1(CCS(=O)(=O)c2ccccc2)N=C(c2ccc(OCCCO)cc2)O[C@H]1c1ccccc1CN=[N+]=[N-] 0.92
C=CC1(C(=O)OC)CC=C(C(=O)OC)CC1 (configuration not stated) 0.201
CC(C)C(CO)N1C(=O)[C@@H]2C3C(=O)OCCC/C=C\[C@H]3OC23C=CCN(CCN2CCOCC2)C(=O)[C@@H]13 (some centres not stated) 0.109
COc1cc(C(O)C2C=CC3C(=O)NC(=O)C3N2Nc2ccccn2)cc(OC)c1OC (configuration not stated) 1.16
COC(=O)[C@@]1(Cc2ccccc2)[C@H]2c3cc(C(=O)N4CCCC4)n(Cc4ccc(S(C)(=O)=O)cc4)c3C[C@H]2CN1C(=O)c1ccccc1 0.206
C=C[C@@H](COC(=O)OC(C)(C)C)N(Cc1ccc(OC)cc1)S(=O)(=O)c1ccc(Br)cc1 -0.177
COC(=O)[C@H](Cc1ccccc1)N[C@@H](/C=C/C1CC1)[C@H](O)Cc1ccccc1 0.0117
O=C1c2ccccc2[C@](Cc2ccccc2I)(C(=O)NCCN2CCOCC2)[C@H](c2ccc(CO)cc2)N1C1CCCCC1 0.531
CCOC(=O)[C@H]1C/C=C/C[C@H](C(=O)OCC)C(=O)O[C@H]2[C@@H](OC)O[C@H](CO)[C@@H](OC(=O)c3c(OC)cccc3OC)[C@@H]2OC1=O 0.498
CCOC(=O)C[C@H]1[C@H](OC(=O)c2ccc(C(=O)c3ccccc3)cc2)[C@@H](NC(=O)c2ccc3ccccc3c2)c2cc(OCCCO)ccc2N1C(=O)Cc1ccc(OC)cc1 -0.382
CCC(CC)C(O)C1C=CC2C(=O)NC(=O)C2N1Nc1ccccn1 (configuration not stated) 0.503
COc1ccc([Si](C)(C)[C@H]2[C@H](CC(=O)N3Cc4ccccc4C[C@H]3CO)O[C@@]3(C(=O)N(Cc4cccc(N5CCC5=O)c4)c4ccccc43)[C@@H]2C)cc1 0.389
OCCCC1=CC(c2cccs2)N(Cc2cc3c(cc2Br)OCO3)CC1 (configuration not stated) 0.531
CCCCCCc1nc(-c2ccc(OC)nc2)cc2c1[Si](C(C)C)(C(C)C)O[C@H]2c1ccccc1 0.256
COc1ccc([Si](C)(C)[C@H]2[C@H](CCO)O[C@@]3(C(=O)N(Cc4ccc(N(C=O)c5ccccc5)cc4)c4ccccc43)[C@@H]2C)cc1 2.06
O=C(NCCO)C1=C[C@H](Oc2ccccc2I)[C@@H](O)[C@H](N(Cc2ccco2)C(=O)Cc2ccccc2)C1 -0.848
C=C[C@H](C)[C@@H](OC(=O)Nc1ccc(OC)cc1)c1ccc(O)c2ccccc12 0.802
C=C(COC)/C(=C/C[C@H](OC(C)=O)c1ccc(CO)o1)c1cc(C(=O)OC)ccc1OC -0.317
COC(=O)[C@@]1(Cc2ccccc2)[C@H]2c3cc(C(=O)N(C)C)n(Cc4ccsc4Br)c3C[C@H]2CN1C(=O)c1ccccc1 0.467
COc1ccc([Si](C)(C)[C@@H]2[C@@H](CCO)O[C@]3(C(=O)N(Cc4ccc(N(C=O)c5ccccc5)cc4)c4ccccc43)[C@H]2C)cc1 1.46

Reference: PubChem BioAssay
